These results are taken from PubChem BioAssay (Tox21).

The structures appear in SMILES notation. Records with an inconclusive call do not appear. Where a call stands in place of a potency, no number is given. A number with no mark means an inactive call. Calls of active or inactive are those of the source. The call rests on the fitted dose curve; in most records, active means well fitted curve in the direction sought with a large enough effect in the repeat runs; inconclusive means weak or mixed curves; inactive means no such curve, though single readings can be large; an effect the other way counts as inactive or inconclusive.

One experiment can be described thus: A CellTox Green Cytotoxicity Assay to monitor cytotoxicity in HEK293 cells - 40 hour (AID 1224871). Further: nearly all actives have a fitted effect of over 45% in size. The conditions noted are these: CellTox Green fluorescence; series mostly up to 76.8 µM. In a few lines:
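Dead-cell fluorescence measured kinetically: asymmetric cyanine dye, HEK293, 600 cells/well, 5 h settle, 23 nL cpd/DMSO, 37 C, reads 0–40 h every 8 h.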
As to `O=c1oc2c(O)c(O)cc3c(=O)oc4c(O)c(O)cc1c4c23`, the cytotoxicity increase is 16.8% [at 15.8 µM].
On to `Cc1nnc(SCC2=C(C(=O)O)N3C(=O)[C@@H](NC(=O)Cn4cnnn4)[C@H]3SC2)s1`, for which the Potency result is “inactive”.
Still for that read-out and setting: under `Cc1cc(S(=O)(=O)O)c(N)cc1Cl` stands “inactive”; under `COc1cc(C)ccc1C(C)C`, “inactive”.
Same read-out and setting: the entry for `Cc1ccsc1C(=CCCN1CCC[C@@H](C(=O)O)C1)c1sccc1C` is “inactive”; for `C=CC1CO1` (stereo not drawn) it is “inactive”.
Same read-out and setting: the entry for `CNCCC(Oc1ccccc1OC)c1ccccc1` (stereo not drawn) is “inactive”.
Take `FC(F)(F)C(F)(F)C(F)(F)C(F)(F)C(F)(F)C(F)(F)C(F)(F)C(F)(F)Br`: the Potency result was “inactive”.
The same measure, in the same setting: under `CCN(CC)C(=O)N(CC)CC` stands “inactive”.
Still for that read-out and setting: under `CN(CC1(C)CCCO1)S(=O)(=O)c1ccc(Cl)c(S(N)(=O)=O)c1` (stereo not drawn) stands “inactive”.
The same measure, in the same setting: under `O=CCCc1ccccc1` stands “inactive”.
Take `CN1C(=O)CC(c2ccccc2)C1=O` (stereo not drawn): the Potency entry is “inactive”.
The same measure, in the same setting: under `CCCN(CCC)C(=O)C(CCC(=O)O)NC(=O)c1ccccc1` (stereo not drawn) stands “inactive”; under `CC(=O)Nc1ccc(C)c(Cl)c1`, “inactive”.
For the molecule `CCCCN1C[C@H](O)[C@@H](O)[C@H](O)[C@H]1CO`, the Potency entry is “inactive”.
On the same count and under the same terms, the entry for `Cc1cccc(C)c1NC(=O)CN1CCCCCC1` is “inactive”.
The same measure, in the same setting: the entry for `CO[C@@]1(NC(=O)CSCC#N)C(=O)N2C(C(=O)O)=C(CSc3nnnn3C)CS[C@@H]21` is “inactive”; for `FC(F)(F)C(Cl)(Cl)Cl` it is “inactive”.
The same measure, in the same setting: the entry for `CCC(=O)Nc1ccc(O)cc1` is “inactive”.
On to `N#Cc1ccc(C(c2ccc(C#N)cc2)n2cncn2)cc1`, for which the Potency result was “inactive”.
The same measure, in the same setting: under `CCOc1ccc2nc(N)sc2c1` stands “inactive”.
Turning to `Cc1ccc([N+](=O)[O-])cc1Cl`, the Potency entry is “inactive”.
The same measure, in the same setting: the entry for `CCCCCCC` is “inactive”; for `CCc1cc(Cl)c(OC)c(C(=O)NC[C@@H]2CCCN2CC)c1O` it is “inactive”.
On the same count and under the same terms, the entry for `CC(C)O` is “inactive”.
Same read-out and setting: the entry for `CC(CNC1CCCCC1)OC(=O)c1ccccc1` (stereo not drawn) is “inactive”; for `CC(=O)OC1C2(C)CCC(C2)C1(C)C` (stereo not drawn) it is “inactive”.
As for `COc1ccc(S(=O)(=O)Nc2nnc(CC(C)C)s2)cc1`, the Potency result was “inactive”.
The same measure, in the same setting: under `NC/C=C/C(=O)O` stands “inactive”; under `C1CSCCS1`, “inactive”.
Still for that read-out and setting: under `C[C@]12C(=O)OC(=O)[C@H]1[C@H]1C=C[C@@H]2C1` stands “inactive”; under `OCCN(CCO)CCN(CCO)CCO`, “inactive”; under `O=S(=O)(O)C(F)(F)F`, “inactive”.
Consider `CC(C)NCC(O)COc1ccc(CCOCC2CC2)cc1` (stereo not drawn), for which the Potency entry is “inactive”.
For `NC1=NCC2c3ccccc3Cc3ccccc3N12` (stereo not drawn), the Potency entry is “inactive”.
On to `CC(C)(CO)[C@@H](O)C(=O)NCCC(=O)O`, for which the Potency entry was “inactive”.
Still for that read-out and setting: under `CCCCNC(=S)NCCCC` stands “inactive”; under `CC(C)CCCCCCc1ccc(OCCOCCO)cc1`, “inactive”; under `CC(=O)O[C@H]1CC[C@@]2(C)C(=CC[C@@H]3[C@@H]2CC[C@]2(C)C(C(C)=O)=CC[C@@H]32)C1`, “inactive”.

The nature of a further experiment: qHTS RealTime-Glo MT Cell Viability Assay in HEK293 cells - 16 hour (AID 1224872). Further: top concentration of the series differs between compounds; nearly all actives have a fitted effect of over 50% in size. The conditions noted are these: RealTime-Glo luminescence; series mostly up to 76.8 µM. The method, boiled down:
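Cells + reagent dispensed (600 cells/well, HEK293) → 5 h at 37 C/5% CO2 → 23 nL compound in DMSO pinned → 40 h at 37 C → luminescence read at 0, 8, 16, 24, 32, 40 h.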
(In general: qHTS replaces the single test concentration by a dilution series.)
Take `O=c1oc2c(O)c(O)cc3c(=O)oc4c(O)c(O)cc1c4c23`: the activity change, negative = cytotoxicity is -3.75% [at 15.8 µM].
Consider `Cc1nnc(SCC2=C(C(=O)O)N3C(=O)[C@@H](NC(=O)Cn4cnnn4)[C@H]3SC2)s1`, for which the Potency result is “inactive”.
The same measure, in the same setting: under `Cc1cc(S(=O)(=O)O)c(N)cc1Cl` stands “inactive”; under `COc1cc(C)ccc1C(C)C`, “inactive”.
As for `Cc1ccsc1C(=CCCN1CCC[C@@H](C(=O)O)C1)c1sccc1C`, the Potency entry was “inactive”.
Same read-out and setting: under `C=CC1CO1` (stereo not drawn) stands “inactive”.
Still for that read-out and setting: the entry for `CNCCC(Oc1ccccc1OC)c1ccccc1` (stereo not drawn) is “inactive”; for `FC(F)(F)C(F)(F)C(F)(F)C(F)(F)C(F)(F)C(F)(F)C(F)(F)C(F)(F)Br` it is “inactive”; for `CCN(CC)C(=O)N(CC)CC` it is “inactive”.
`CN(CC1(C)CCCO1)S(=O)(=O)c1ccc(Cl)c(S(N)(=O)=O)c1` (stereo not drawn): the Potency entry was “inactive”.
Turning to `O=CCCc1ccccc1`, the Potency result was “inactive”.
Same read-out and setting: under `CN1C(=O)CC(c2ccccc2)C1=O` (stereo not drawn) stands “inactive”.
As for `CCCN(CCC)C(=O)C(CCC(=O)O)NC(=O)c1ccccc1` (stereo not drawn), the Potency entry is “inactive”.
For `CC(=O)Nc1ccc(C)c(Cl)c1`, the Potency result is “inactive”.
In the case of `CCCCN1C[C@H](O)[C@@H](O)[C@H](O)[C@H]1CO`, the Potency result is “inactive”.
In the case of `Cc1cccc(C)c1NC(=O)CN1CCCCCC1`, the Potency result was “inactive”.
Same read-out and setting: the entry for `CO[C@@]1(NC(=O)CSCC#N)C(=O)N2C(C(=O)O)=C(CSc3nnnn3C)CS[C@@H]21` is “inactive”.
Same read-out and setting: the entry for `FC(F)(F)C(Cl)(Cl)Cl` is “inactive”; for `CCC(=O)Nc1ccc(O)cc1` it is “inactive”; for `N#Cc1ccc(C(c2ccc(C#N)cc2)n2cncn2)cc1` it is “inactive”.
Still for that read-out and setting: the entry for `CCOc1ccc2nc(N)sc2c1` is “inactive”; for `Cc1ccc([N+](=O)[O-])cc1Cl` it is “inactive”.
`CCCCCCC`: the Potency result was “inactive”.
On the same count and under the same terms, the entry for `CCc1cc(Cl)c(OC)c(C(=O)NC[C@@H]2CCCN2CC)c1O` is “inactive”.
Same read-out and setting: under `CC(C)O` stands “inactive”.
The same measure, in the same setting: under `CC(CNC1CCCCC1)OC(=O)c1ccccc1` (stereo not drawn) stands “inactive”.
Take `CC(=O)OC1C2(C)CCC(C2)C1(C)C` (stereo not drawn): the Potency result was “inactive”.
`COc1ccc(S(=O)(=O)Nc2nnc(CC(C)C)s2)cc1`: the Potency entry was “inactive”.
Same read-out and setting: under `NC/C=C/C(=O)O` stands “inactive”.
On the same count and under the same terms, under `C1CSCCS1` stands “inactive”.
The same measure, in the same setting: under `C[C@]12C(=O)OC(=O)[C@H]1[C@H]1C=C[C@@H]2C1` stands “inactive”; under `OCCN(CCO)CCN(CCO)CCO`, “inactive”.
For `O=S(=O)(O)C(F)(F)F`, the Potency entry is “inactive”.
Same read-out and setting: under `CC(C)NCC(O)COc1ccc(CCOCC2CC2)cc1` (stereo not drawn) stands “inactive”; under `NC1=NCC2c3ccccc3Cc3ccccc3N12` (stereo not drawn), “inactive”; under `CC(C)(CO)[C@@H](O)C(=O)NCCC(=O)O`, “inactive”.
Still for that read-out and setting: the entry for `CCCCNC(=S)NCCCC` is “inactive”.
On to `CC(C)CCCCCCc1ccc(OCCOCCO)cc1`, for which the Potency entry was “inactive”.
As to `CC(=O)O[C@H]1CC[C@@]2(C)C(=CC[C@@H]3[C@@H]2CC[C@]2(C)C(C(C)=O)=CC[C@@H]32)C1`, the Potency result was “inactive”.
